Screening results: PubChem, National Center for Advancing Translational Sciences (NCATS)
Most compounds without a hit are left out; they make up all but 12% or so of the library.
HP1b binding inh – inhibitors of HP1-beta chromodomain binding to methylated histone tails | Potency, µM (highest dose often 114 µM), without a hit: at the highest dose activity change, negative = inhibition, hits mostly inhibitors | P83916 | AlphaScreen HP1-beta / biotin-H3K9me3 peptide binding | 390,000 compounds, 0.56% hits; further: nearly all actives have a fitted effect of over 70% in size
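HP1-beta protein (50 nM final) preincubated 30 min at room temperature with biotinylated H3(1-18)K9me3 peptide (50 nM) in PBS pH 7.4, 0.01% Tween-20, then compound added for 30 min. AlphaScreen streptavidin donor/nickel chelate acceptor beads (10 ug/mL final), 30 min dark, luminescence read.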
L3MBTL1 inh – L3MBTL1 (human) inhibition. 230,000 compounds, 0.66% hits. Potency, µM (titrated, usually from 57.1 µM), for the others: at the top dose activity, negative = inhibition, most hits filed as inhibitors. AID 485360. AlphaScreen L3MBTL1–H3K9me1 peptide binding; further: on the % scale 0 is the no-effect control and ±100 the full control effect; nearly all actives have a fitted effect of over 60% in size
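First, the protein-peptide complex forms for 30 min at room temperature (L3MBTL1 50 nM, biotinylated H3K9me1 peptide 75 nM). Next, compounds are pin-transferred and incubated 30 min. Finally, AlphaScreen beads are added and read after 30 min.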
JMJD2A Tudor inh – JMJD2A Tudor domain (human) inhibition. O75164. Potency, µM (doses to about 114 µM), without a hit: at the top dose activity change, negative = inhibition, actives largely listed as inhibitors. 390,000 compounds, 4.4% hits. AID 504339. AlphaScreen JMJD2A-Tudor / H3K4me3 peptide binding; further: on the % scale 0 is the no-effect control and ±100 the full control effect; nearly all actives have a fitted effect of over 50% in size
G9a block – G9a (human) methyltransferase inhibition; Q96KQ7; G9a H3K9 monomethylation, AlphaScreen, 2 h; Potency, µM (titrated, usually from 102 µM), for inactives: at the highest dose activity, negative = inhibition, most hits filed as inhibitors; 350,000 compounds, 8.8% hits; further: on the % scale 0 is the no-effect control and ±100 the full control effect; nearly all actives have a fitted effect of over 75% in size
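Compounds were preincubated with 20 nM G9a for 15 min, after which biotinylated H3K9 peptide (500 nM) and SAM (20 uM) started a 2 h room-temperature reaction. Monomethylated product was quantified by antibody-based AlphaScreen chemiluminescence.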
BAZ2B block – inhibitors of human BAZ2B bromodomain; Potency, µM (top dose mostly 114 µM), inactives show at the highest dose activity change, negative = inhibition, usual class: inhibitors; 360,000 compounds, 4.4% hits; AID 504333; Q9UIF8; AlphaScreen BAZ2B-H3K14Ac peptide displacement; further: on the % scale 0 is the no-effect control and ±100 the full control effect; nearly all actives have a fitted effect of over 60% in size
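Complex of BAZ2B and biotin-H3K14Ac (50 nM apiece) forms over 30 min at RT, then faces library compounds up to 110 uM for another 30 min; AlphaScreen beads added, 20 min dark incubation, luminescence read.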
Sfp inh – blocks B. subtilis Sfp PPTase activity. Q9F4F7. Biochemical Sfp PPTase activity, qHTS. Potency, µM, for inactives: largest response in the series, negative = inhibition, usual class: inhibitors. 310,000 compounds, 3.5% hits;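 further: the enzyme is Sfp with the accession as filed and its product quenches rhodamine fluorescence; 0% = enzyme reaction without inhibitor and -100% = no enzyme wells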
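Reaction rates are the 30-min fluorescence difference (ex 525, em 598 nm) in wells containing 15 nM Sfp, 5 uM rhodamine-CoA and 12.5 uM BHQ-2-YbbR at pH 7.6 with 10 mM MgCl2.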
Numbers without * were called inactive; ? = inconclusive; / = not tested or not shown; [ ] = another dose, or the depositor's remark. The call rests on the fitted dose curve; in most records, active means well fitted curve in the direction sought with a large enough effect; inconclusive means small, poorly fitted or top-dose-only effect, or another doubt; inactive means no such curve, though single readings can be large; an effect the other way counts as inactive or inconclusive. Potency means the concentration at half of the fitted maximal effect.

SMILES	HP1b binding inh	L3MBTL1 inh	JMJD2A Tudor inh	G9a block	BAZ2B block	Sfp inh
Cc1ccc(S(=O)(=O)c2nc(C)oc2NCc2ccccc2)cc1	/	-3.3%	/	8.91µM*	2.7%	?
Cc1c(C(=O)N(Cc2ccccc2)C2CCS(=O)(=O)C2)oc2ccccc12 (stereo not given)	19.1%	2.5%	-22.5%	3.1%	-7.8%	7.9%
COc1cc(OC)c(C=NNC(=S)NC23CC4CC(CC(C4)C2)C3)c(OC)c1	-22.6%	/	-34.7%	/	/	/
Cc1ccc(N2CC(C(=O)OCC(=O)NNC(=O)c3ccccc3)CC2=O)cc1 (stereo not given)	26.7%	-0.2%	-6.2%	-3.0%	-2.2%	/
COC(=O)Cc1ccc(O)c(N)c1	?	4.2%	10µM*	?	-15.0%	-7.9%
COc1ccccc1CNC(=O)c1ccc(S(=O)(=O)N(C)c2ccccc2)cc1	27.9%	11.5%	-3.4%	-32.6%	9.3%	/
Cc1ccc(C=NNc2nc3c([nH]2)c(=O)n(C)c(=O)n3C)cc1	8.7%[57 µM]	/	-17.9%	/	/	/
COC(=O)CNC(=O)CCC(=O)N1CCN(C(c2ccccc2)c2ccccc2)CC1	50.1%	-0.2%	-4.0%	1.4%	-16.9%	11.8%
O=S1(=O)CC=C(CSC(=S)NC2CCS(=O)(=O)C2)C1 (stereo not given)	60.3%	4.3%	-0.7%	44.7µM*	-11.2%	?
CCOC(=O)N1CCN(C(=O)c2ccc(CSc3ccc(Cl)cc3)cc2)CC1	-8.0%	-3.3%[11.4 µM]	44.7µM*	-3.3%	-20.0%	?
CCc1ccc(-c2[nH]nc3nc(-c4cc(OC)ccc4OC)cc(C(=O)O)c23)cc1	27.0%	/	?	-28.5%[59 µM]	?	/
O=CC(O)C1OC(=O)C(O)C1O (stereo not given)	?	/	22.4µM*	/	/	/
COc1ccc(C)cc1NC(=O)CSc1nnc(COc2ccccc2)n1Cc1ccco1	27.3%	-11.5%	?	4.1%[2.33 µM]	-9.7%	79.4µM*
Cc1nnc(NC(=O)c2cccc(S(=O)(=O)N3CCOCC3)c2)s1	35.1%	/	5.8%	20.5%[12.7 µM]	2.4%	12.4%
COc1ccc(C2C(C#N)=C(N)SC(N)=C2C#N)cc1OC	6.0%	-8.6%[11.4 µM]	56.2µM*	?	-11.3%	?
Cc1ccc(C(=O)CSC2=C(C#N)C(c3ccco3)CC(=O)N2)c(C)c1 (stereo not given)	-39.7%	?	50.1µM*	?	/	50.1µM*
OC[C@H]1NC[C@H](O)[C@@H](O)[C@H]1O	/	/	/	/	/	1.9%
COc1ccccc1OCCSc1nc2ccccc2n1CC(=O)N1CCOCC1	32.9%	/	-16.6%	3.8%[59 µM]	-23.3%	/
CCN1C(=O)[C@@H]2[C@@H](c3ccc(-c4ccc(OC)cc4)c(OC)c3)N3CCCC[C@@]3(C(=O)OC)[C@@H]2C1=O	11.6%	-6.8%	-32.4%	-8.9%[2.33 µM]	-37.4%	/
O=c1c(O[C@@H]2O[C@H](CO)[C@H](O)[C@H](O)[C@H]2O)c(-c2ccc(O)c(O)c2)oc2cc(O)cc(O)c12	/	/	/	12.6µM*	?	0.2%
CCn1c(C)cc(C)c(C#N)c1=O	21.2%	10.0%	-0.7%	23.4%	-3.4%	23.5%
COCCCCCCCCCCCC(=O)O	/	/	/	7.7%[59 µM]	/	0.9%
CNC(=O)C1C(=S)NC(N)=C(C#N)C1c1ccccc1 (stereo not given)	-19.2%	/	25.1µM*	12.6µM*	-10.6%	3.98µM*
COc1cccc(-n2c(C)cc(/C=C3/C(=N)N4C(=NC3=O)SN=C4S(C)(=O)=O)c2C)c1	-10.6%	/	?	44.7µM*	56.2µM*	-3.9%
Cc1sc(NC(=S)NC(=O)C(C)(C)C)c(C(N)=O)c1C	-10.2%	0.8%	-25.6%	22.8%[0.0925 µM]	-36.8%	?
SMILES	HP1b binding inh	L3MBTL1 inh	JMJD2A Tudor inh	G9a block	BAZ2B block	Sfp inh
COc1ccc(-c2csc(NC(=O)CSc3nc(C)cs3)n2)cc1	29.3%	/	-18.1%	/	/	/
COc1ccc(CCNC(=O)CSc2nc(=O)n3cc(C)ccc3n2)cc1OC	15.2%	9.9%	-9.6%	16.9%	-4.0%	/
COc1cccc(-c2nc(N3CCN(c4ccccc4)CC3)c3ccccc3n2)c1O	?	-1.2%	?	-48.0%[59 µM]	-38.6%	3.5%
COc1ccc(C(=O)/C=C/C(=O)N(Cc2ccccc2)C(C(=O)NC2CCCCC2)c2ccncc2)c(O)c1 (stereo not given)	14.6%	-4.2%	-29.9%	4.1%[59 µM]	?	-1.6%
CC1CCCCC12NC(=O)N(CC(=O)N1CCN(c3ncccn3)CC1)C2=O (stereo not given)	25.9%	-2.0%	-5.1%	?	-0.6%	/
NS(=O)(=O)c1ccc(-c2ccc(/C=N/Nc3ccc(C(=O)O)cc3)o2)cc1	13.6%	/	-14.0%[11.4 µM]	/	-7.1%	50.1µM*
O=c1c(OC2OC(CO)C(O)C(O)C2OC2OC(CO)C(O)C(O)C2OC2OC(CO)C(O)C(O)C2O)c(-c2ccc(O)c(O)c2)oc2cc(O)cc(O)c12 (stereo not given)	-8.9%	/	31.6µM*	?	?	-29.5%
COc1ccc(CC(=O)N2CCOCC2)cc1	61.2%	1.4%	-16.2%	?	8.7%	-20.5%
CCCCCCCCNS(=O)(=O)CCNCc1ccccc1OC	37.2%	/	-7.9%	/	/	/
COc1cc(NC(=O)c2c3c(nc4ccccc24)CCC3)cc(OC)c1	?	-7.3%	6.3%	8.6%	-20.4%	14.4%
N#C/C(=C/c1ccncc1)c1nc2ccccc2c(=O)[nH]1	26.3%	/	-8.6%	44.7µM*	-35.5%	-16.9%
CCN(CC(=O)NCc1ccc(F)cc1)C(=O)/C=C/c1ccc(S(=O)(=O)N(CC)CC)cc1	-13.8%	/	-20.0%	-0.5%	3.4%	2.1%
COc1ccc(NC(=O)CN(C)C(=O)c2cccc(-n3cccc3)c2)cc1	25.1µM*	10µM*	22.4µM*	44.7µM*	11.2µM*	/
NC(=O)NC(=O)C(c1ccccc1)N1CCN(S(=O)(=O)Cc2ccccc2)CC1 (stereo not given)	25.7%	2.7%	-8.3%	1.3%[59 µM]	0.4%	/
NC(=O)N/N=C/c1c(F)c(F)c(F)c(F)c1F	-2.0%	9.0%	11.2µM*	/	-1.6%	27.7%
O=C(NNC(=O)c1cccs1)c1cccnc1	20.4%	/	-6.8%	-6.9%[59 µM]	3.0%	28.3%
O=C(O)c1cccc(N2C(=O)c3ccc4c5c(ccc(c35)C2=O)C(=O)N(c2cccc(C(=O)O)c2)C4=O)c1	0.9%	/	-28.2%	12.6%[12.7 µM]	?	-1.8%
O=C1C(C2=C(O)c3ccccc3C2=O)=Nc2ccccc21	?	?	31.6µM*	/	39.8µM*	56.2µM*
O=c1[nH]nc(N=Nc2c(O)[nH]c3ccc(F)cc23)c(=O)[nH]1	23.4%	/	-9.6%[11.4 µM]	/	/	/
CSc1nc(N2CCN(Cc3ccc4c(c3)OCO4)CC2)c2ccccc2n1	11.4%	/	-25.4%	-3.1%	?	-9.5%
CC(=O)NN1C(=O)/C(=C\c2ccc(Br)o2)SC1=S	?	?	-25.6%	39.8µM*	?	56.2µM*
CC(=O)Nc1nc(C)c(-c2csc(Nc3ccc(O)cc3)n2)s1	?	-9.6%	50.1µM*	4.47µM*	50.1µM*	35.5µM*
